We go through nine molecules from PubChem BioAssay (NCATS).

Each structure is given as a SMILES string. Values without a mark were called inactive. Inconclusive results are not listed. The source made the active and inactive calls. Unless noted, the call rests on the fitted dose curve; in most records, active means well fitted curve in either direction with a large enough effect (not every such curve was filed as active); inconclusive means small, poorly fitted or top-dose-only effect, or another doubt; inactive means flat fitted curve, though single readings scatter.

In experiment [1] the target is Lysosomal acid glucosylceramidase (Homo sapiens) (UniProt P04062). The experiment can be described thus: Glucocerebrosidase-p2 (AID 348; in the data active means potency below about 10 µM; further: potency means the concentration at half of the fitted maximal effect). The conditions noted are these: purified GBA, blue fluorogenic substrate, 40 min. In short, it runs like this: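 Compounds titrated from 0.6 nM upwards against 0.2 nM enzyme in pH 5.9 citric acid/KH2PO4, taurocholate, tween-20; blue fluorogenic substrate 80 uM, 40 min room temperature, stopped and read Ex 365/Em 440 for AC50.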

For experiment [2], the target named is Cytochrome P450 1A2 (Homo sapiens) (UniProt P05177). In words: p450-cyp1a2 (AID 410; calls by dose curve; further: potency means the concentration at half of the fitted maximal effect;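 on activity change, negative = inhibition: -100% = full effect of reference inhibitor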). In short, it runs like this:
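Luminescent readout of luciferin formed from Luciferin-ME by human CYP1A2; data normalized against complete inhibition by 57 uM furafylline. Enzyme 20nM, substrate 100uM at Km, 100mM KPO4 buffer, 60 min reaction at room temperature.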

A short description of experiment [3]: NFAT Signaling Pathway (AID 444).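 Further: carbachol stimulus at about its EC50 of 1 µM final; on the % scale 0 is the no-effect control and ±100 the full control effect.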 The conditions noted are these: Jurkat NFAT-bla M1, carbachol, beta-lactamase ratio, 5 h; at 7.69 µM (top of the series) unless noted. In short, it runs like this: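 Jurkat cells carrying an NFAT-driven β-lactamase reporter and co-transfected muscarinic M1 receptor were treated with compound plus carbachol (1 uM final, an EC50 level) for 5 h at 37 °C. CCF4 loading followed for 1 h at RT; 460/530 nm ratio gave %activity.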

The nature of experiment [4]: Stat Signaling Pathway (AID 446).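 Further: ME-180 cervical cancer cells given 40 pM IL-6 alongside compound; SIE-controlled beta-lactamase reporter measured as 460/530 nm FRET emission ratio; on the % scale 0 is the no-effect control and ±100 the full control effect.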 The settings on record: ME-180 SIE beta-lactamase reporter, IL-6 stimulated, 5 h; at 7.69 µM (top of the series) unless noted. In short, it runs like this:
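Screening format detects activators and inhibitors alike: ME-180 SIE-bla cells stimulated at 40 pM IL-6 for 5 hrs with compound, then dual-emission beta-lactamase read at 405 nm excitation.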

Experiment [5] has as its target Glucocorticoid receptor (Homo sapiens) (UniProt P04150). The experiment can be described thus: GR-GFP Redistribution (AID 450;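 active means compounds whose dose series gives a full or clear partial fitted curve of increased nuclear translocation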; further: potency means the concentration at half of the fitted maximal effect). The conditions noted are these: U2OS GR-GFP nuclear translocation, laser cytometry, 2 h.
The target is the same in experiment [6]. The experiment can be described thus: GR-EFC Redistribution (AID 451; calls by dose curve; further: potency means the concentration at half of the fitted maximal effect). The settings on record: CHO-K1 GR-EFC translocation, beta-gal luminescence, 2 h. In outline:
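CHO-K1 cells stably expressing nuclear-localized β-gal enzyme acceptor and GR fused C-terminally to the enzyme donor fragment; ligand-driven nuclear translocation restores β-gal by complementation. Compounds titrated up to 46 uM final, 2 h at 37 °C; luminescence read.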

In experiment [7] the target is Mitogen-activated protein kinase 10 (Mus musculus) (UniProt Q61831). In words: JNK3 AlphaScreen Assay (AID 530).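 Further: kinase came from lysate of stimulated human HepG2 cells; signal reports phosphorylation of biotinylated GST-cJun 1-79 at Ser73 with 10 µM ATP; on the % scale 0 is the no-effect control and ±100 the full control effect.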 In short, it runs like this:
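Inhibitors reduce antibody binding to phosphorylated biotin-cJun, lowering AlphaScreen luminescence. Lysates from HepG2 cells pre-activated by IL-1beta plus TNF-alpha supplied JNK3; compounds were titrated.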
(In general: Bead proximity is the source of the signal in Alpha formats.)

For experiment [8], the target named is 3',5'-cyclic-AMP phosphodiesterase 4B (Homo sapiens) (UniProt Q07343). In words: qHTS Assay for Inhibitors of PDE-IV (AID 607; active means well fitted activation curve with a large enough effect in the main read-out, with a control signal flat, not every such curve was filed as active; further: % of control where 0% means no effect). In outline:
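The readout is membrane depolarisation from a cAMP-sensing CNG channel, detected with a potential dye at ex 535/em 590. Cells were HEK293-derived (endogenous PDE-IV) at 1000 cells/well, titrated up to 22.9 uM final.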
(In general: qHTS replaces the single test concentration by a dilution series.)

The target in experiment [9] is Cytochrome P450 2D6 (Homo sapiens) (UniProt P10635). The experiment can be described thus: qHTS Assay for Inhibitors and Substrates of Cytochrome P450 2D6 (AID 891; active means well fitted curve in the direction sought with a large enough effect; an effect the other way counts as inactive or inconclusive; further: potency means the concentration at half of the fitted maximal effect; nearly all actives have a fitted effect of over 60% in size). In short, it runs like this: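 Human CYP2D6 (5 nM) with 30 uM Luciferin-ME EGE (at Km) in 100 mM KPO4, compound preincubated 10 min, then NADPH regeneration system for 60 min at room temperature. Luciferin read by luminescence; normalized to 1.43 uM quinidine.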

Experiment [10] has as its target Cytochrome P450 2C19 (Homo sapiens) (UniProt P33261). In words: qHTS Assay for Inhibitors and Substrates of Cytochrome P450 2C19 (AID 899; active means well fitted curve in the direction sought with a large enough effect; an effect the other way counts as inactive or inconclusive; further: nearly all actives have a fitted effect of over 60% in size; further: potency means the concentration at half of the fitted maximal effect; on activity, negative = inhibition: on the % scale 0 is the no-effect control and ±100 the full control effect). In short, it runs like this:
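In 50mM KPO4, the reaction held 5nM enzyme and KM-level (10uM) Luciferin-H EGE; it ran 60 min at 37C after NADPH regeneration and a 10 min compound preincubation. Luminescence values were scaled to 57uM ketoconazole as complete inhibition.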

Experiment [11] addresses Cytochrome P450 2C9 (Homo sapiens) (UniProt P11712). In words: qHTS Assay for Inhibitors and Substrates of Cytochrome P450 2C9 (AID 883; active means well fitted curve in the direction sought with a large enough effect; an effect the other way counts as inactive or inconclusive; further: potency means the concentration at half of the fitted maximal effect; nearly all actives have a fitted effect of over 60% in size). In outline:
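CYP2C9 deoxyluciferin hydroxylation, 37C, 60 min with NADPH regeneration; 10nM enzyme, 100uM Luciferin-H (KM). Glo detection reagent stopped reaction; luminescence normalized to sulphaphenazole (57uM) full inhibition.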

The target of experiment [12] is Cytochrome P450 3A4 (Homo sapiens) (UniProt P08684). The experiment can be described thus: qHTS Assay for Activators of Cytochrome P450 3A4 (AID 885; active means well fitted curve in the direction sought with a large enough effect; an effect the other way counts as inactive or inconclusive; further: nearly all actives have a fitted effect of over 65% in size). In outline:
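Steps: enzyme/substrate mix dispensed; compound added, 10 min RT; NADPH regeneration solution added, 60 min RT; luciferin detection buffer stops reaction; 20 min later luminescence measured.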

Experiment [13] can be described thus: qHTS Assay for Identification of Small Molecule Agonists for Hypoxia Response Element Signaling Pathway (AID 914; active means well fitted activation curve with a large enough effect in the signal ratio, with a control signal flat, not every such curve was filed as active; the % refers to the signal ratio; further: potency means the concentration at half of the fitted maximal effect; on activation: % of control where 0% means no effect). The settings on record: ME-180 (cervical carcinoma) HRE-bla reporter, beta-lactamase ratio, CoCl2, 17 h; activation: hits give high values. In short, it runs like this:
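AC50 values come from titration-series %Activity, taken as the 460/530nm ratio of CCF4 fluorescence (excitation 405nm). CellSensor HRE-bla ME-180 cells were treated 17 hours at 37 C with compound plus an EC50 level of CoCl2.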

Experiment [14] has as its target Cytochrome P450 3A4 (Homo sapiens) (UniProt P08684). The experiment can be described thus: qHTS Assay for Inhibitors and Substrates of Cytochrome P450 3A4 (AID 884; active means well fitted curve in the direction sought with a large enough effect; an effect the other way counts as inactive or inconclusive; further: potency means the concentration at half of the fitted maximal effect; nearly all actives have a fitted effect of over 50% in size). In outline: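 20 nM human CYP3A4 with 25 uM Luciferin-PPXE (at KM) in 200 mM KPO4, preincubated 10 min with compound; NADPH regeneration started a 60 min RT reaction. Luciferin detected by luminescence, normalized to 57 uM ketoconazole as full inhibition.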

A short description of experiment [15]: Confirmation and Secondary Assay for Modulators of Hemoglobin Beta Chain Splicing at IVS2 654 locus (AID 910; active means well fitted curve in the direction sought with a large enough effect; an effect the other way counts as inactive or inconclusive;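 further: per-well total GFP intensity by laser scanning cytometry after 2-day treatment; % of control where 0% means no effect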). In short, it runs like this:
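HeLa cells stably carrying EGFP interrupted by mutant beta-globin IVS2-654 intron (CMV-driven) were treated with compound for 2 days at 37C; corrected splicing was scored as total peak GFP intensity per well (488 nm excitation, 500-520 nm emission).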

A short description of experiment [16]: Confirmation and Secondary Assay for Modulators of Hemoglobin Beta Chain Splicing at IVS2 705 locus (AID 930; active means well fitted curve in the direction sought with a large enough effect; an effect the other way counts as inactive or inconclusive;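 further: HeLa cells stably expressing the EGFP-705 splicing reporter; % of control where 0% means no effect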). In short, it runs like this:
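Restored EGFP fluorescence after 2-day compound exposure reports splicing correction in IVS2-705 EGFP reporter HeLa cells; positive control was 500 nM splice-blocking PNA oligo. Signal measured as well total peak GFP intensity (488 nm excitation).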

Chain of Lysosomal acid glucosylceramidase (Homo sapiens) (P04062 whole entry, looked up): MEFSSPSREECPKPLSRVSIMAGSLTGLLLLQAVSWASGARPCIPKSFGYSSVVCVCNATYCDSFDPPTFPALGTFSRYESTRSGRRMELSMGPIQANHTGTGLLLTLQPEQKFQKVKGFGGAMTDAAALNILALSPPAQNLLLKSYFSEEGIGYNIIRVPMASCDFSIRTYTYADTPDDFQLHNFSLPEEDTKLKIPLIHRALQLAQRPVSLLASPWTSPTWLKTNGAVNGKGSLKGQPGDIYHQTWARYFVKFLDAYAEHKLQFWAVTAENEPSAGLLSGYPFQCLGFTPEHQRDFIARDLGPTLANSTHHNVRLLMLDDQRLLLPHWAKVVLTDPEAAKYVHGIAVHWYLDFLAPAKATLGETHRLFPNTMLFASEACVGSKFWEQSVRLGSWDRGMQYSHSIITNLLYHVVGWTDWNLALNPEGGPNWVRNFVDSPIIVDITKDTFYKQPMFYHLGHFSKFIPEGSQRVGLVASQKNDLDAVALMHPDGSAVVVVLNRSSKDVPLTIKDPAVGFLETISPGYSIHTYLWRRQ
Chain of Cytochrome P450 3A4 (Homo sapiens) (P08684 whole entry, looked up): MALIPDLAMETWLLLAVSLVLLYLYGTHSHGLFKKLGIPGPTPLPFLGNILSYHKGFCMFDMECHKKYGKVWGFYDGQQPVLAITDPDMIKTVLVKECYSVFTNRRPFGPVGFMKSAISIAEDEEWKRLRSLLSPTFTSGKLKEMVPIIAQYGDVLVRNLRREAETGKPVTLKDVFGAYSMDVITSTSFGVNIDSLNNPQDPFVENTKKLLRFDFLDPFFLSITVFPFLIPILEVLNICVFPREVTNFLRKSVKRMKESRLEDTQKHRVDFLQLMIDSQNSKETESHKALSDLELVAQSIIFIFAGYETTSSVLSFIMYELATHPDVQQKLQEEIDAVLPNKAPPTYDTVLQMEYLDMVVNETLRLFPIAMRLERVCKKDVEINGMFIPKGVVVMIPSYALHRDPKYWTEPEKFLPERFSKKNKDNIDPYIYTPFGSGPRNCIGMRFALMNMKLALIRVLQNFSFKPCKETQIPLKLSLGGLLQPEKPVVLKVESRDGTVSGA
Chain of 3',5'-cyclic-AMP phosphodiesterase 4B (Homo sapiens) (Q07343 whole entry, looked up): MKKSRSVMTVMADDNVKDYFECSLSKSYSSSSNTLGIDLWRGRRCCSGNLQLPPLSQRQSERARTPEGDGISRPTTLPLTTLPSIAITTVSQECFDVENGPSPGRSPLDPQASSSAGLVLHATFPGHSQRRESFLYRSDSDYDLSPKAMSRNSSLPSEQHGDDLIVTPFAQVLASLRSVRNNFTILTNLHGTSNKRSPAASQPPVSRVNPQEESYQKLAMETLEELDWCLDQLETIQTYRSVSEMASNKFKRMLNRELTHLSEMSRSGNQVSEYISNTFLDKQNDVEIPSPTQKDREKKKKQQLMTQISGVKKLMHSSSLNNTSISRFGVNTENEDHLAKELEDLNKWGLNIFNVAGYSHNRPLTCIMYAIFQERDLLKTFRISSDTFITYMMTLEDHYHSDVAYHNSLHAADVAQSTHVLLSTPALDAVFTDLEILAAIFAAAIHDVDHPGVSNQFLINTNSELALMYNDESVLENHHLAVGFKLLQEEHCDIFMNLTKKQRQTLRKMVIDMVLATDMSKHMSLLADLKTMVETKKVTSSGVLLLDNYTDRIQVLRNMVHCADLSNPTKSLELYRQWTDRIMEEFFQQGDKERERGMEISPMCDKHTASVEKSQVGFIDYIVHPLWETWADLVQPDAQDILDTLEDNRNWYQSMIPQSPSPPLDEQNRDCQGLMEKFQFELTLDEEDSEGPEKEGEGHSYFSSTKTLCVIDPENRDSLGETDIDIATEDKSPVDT
Chain of Cytochrome P450 1A2 (Homo sapiens) (P05177 whole entry, looked up): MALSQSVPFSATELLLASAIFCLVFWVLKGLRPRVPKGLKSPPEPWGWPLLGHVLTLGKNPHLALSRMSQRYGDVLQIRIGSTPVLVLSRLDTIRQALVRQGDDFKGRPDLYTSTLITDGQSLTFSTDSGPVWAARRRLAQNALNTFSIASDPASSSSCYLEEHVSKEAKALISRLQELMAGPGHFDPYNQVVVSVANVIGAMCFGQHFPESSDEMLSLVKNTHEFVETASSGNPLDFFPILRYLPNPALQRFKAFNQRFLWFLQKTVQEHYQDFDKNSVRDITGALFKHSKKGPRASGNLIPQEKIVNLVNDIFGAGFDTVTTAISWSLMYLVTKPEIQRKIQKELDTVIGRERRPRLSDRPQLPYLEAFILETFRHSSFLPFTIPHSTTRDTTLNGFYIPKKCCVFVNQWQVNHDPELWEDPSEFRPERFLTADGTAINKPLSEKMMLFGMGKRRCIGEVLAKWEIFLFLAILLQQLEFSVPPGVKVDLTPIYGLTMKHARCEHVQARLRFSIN
Chain of Glucocorticoid receptor (Homo sapiens) (P04150 whole entry, looked up): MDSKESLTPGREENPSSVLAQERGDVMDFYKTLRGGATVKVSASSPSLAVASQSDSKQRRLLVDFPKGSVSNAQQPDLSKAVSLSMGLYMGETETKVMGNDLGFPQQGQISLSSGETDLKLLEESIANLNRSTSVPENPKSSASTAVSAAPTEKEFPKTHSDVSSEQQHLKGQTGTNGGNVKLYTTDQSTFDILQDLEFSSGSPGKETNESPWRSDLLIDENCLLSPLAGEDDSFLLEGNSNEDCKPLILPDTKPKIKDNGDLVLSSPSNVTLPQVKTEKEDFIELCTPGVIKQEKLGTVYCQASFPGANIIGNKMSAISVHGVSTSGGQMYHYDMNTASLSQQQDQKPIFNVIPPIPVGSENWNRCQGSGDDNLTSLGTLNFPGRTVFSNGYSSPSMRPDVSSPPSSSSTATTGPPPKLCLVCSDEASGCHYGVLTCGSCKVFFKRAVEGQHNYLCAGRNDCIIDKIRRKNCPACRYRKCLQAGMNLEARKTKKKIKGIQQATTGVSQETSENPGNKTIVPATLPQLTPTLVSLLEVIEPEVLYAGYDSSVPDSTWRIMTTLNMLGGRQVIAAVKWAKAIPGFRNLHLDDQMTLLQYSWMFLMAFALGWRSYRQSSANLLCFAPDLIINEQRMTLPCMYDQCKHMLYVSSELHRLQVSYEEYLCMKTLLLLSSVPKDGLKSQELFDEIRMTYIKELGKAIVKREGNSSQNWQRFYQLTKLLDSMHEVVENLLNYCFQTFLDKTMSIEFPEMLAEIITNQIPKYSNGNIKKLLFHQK
Chain of Cytochrome P450 2D6 (Homo sapiens) (P10635 whole entry, looked up): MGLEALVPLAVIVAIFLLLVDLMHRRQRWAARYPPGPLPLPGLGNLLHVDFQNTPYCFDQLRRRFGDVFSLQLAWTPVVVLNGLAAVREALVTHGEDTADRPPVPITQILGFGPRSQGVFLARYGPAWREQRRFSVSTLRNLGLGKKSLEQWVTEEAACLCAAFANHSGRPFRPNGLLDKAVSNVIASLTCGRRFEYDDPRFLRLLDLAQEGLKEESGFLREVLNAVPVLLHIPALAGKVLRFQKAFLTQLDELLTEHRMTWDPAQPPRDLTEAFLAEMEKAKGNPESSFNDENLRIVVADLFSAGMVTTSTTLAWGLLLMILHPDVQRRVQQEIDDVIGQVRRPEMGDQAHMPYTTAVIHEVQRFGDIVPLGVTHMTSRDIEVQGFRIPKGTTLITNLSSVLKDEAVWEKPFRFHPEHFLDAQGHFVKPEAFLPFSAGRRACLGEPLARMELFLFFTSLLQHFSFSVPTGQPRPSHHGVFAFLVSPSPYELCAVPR
Chain of Cytochrome P450 2C19 (Homo sapiens) (P33261 whole entry, looked up): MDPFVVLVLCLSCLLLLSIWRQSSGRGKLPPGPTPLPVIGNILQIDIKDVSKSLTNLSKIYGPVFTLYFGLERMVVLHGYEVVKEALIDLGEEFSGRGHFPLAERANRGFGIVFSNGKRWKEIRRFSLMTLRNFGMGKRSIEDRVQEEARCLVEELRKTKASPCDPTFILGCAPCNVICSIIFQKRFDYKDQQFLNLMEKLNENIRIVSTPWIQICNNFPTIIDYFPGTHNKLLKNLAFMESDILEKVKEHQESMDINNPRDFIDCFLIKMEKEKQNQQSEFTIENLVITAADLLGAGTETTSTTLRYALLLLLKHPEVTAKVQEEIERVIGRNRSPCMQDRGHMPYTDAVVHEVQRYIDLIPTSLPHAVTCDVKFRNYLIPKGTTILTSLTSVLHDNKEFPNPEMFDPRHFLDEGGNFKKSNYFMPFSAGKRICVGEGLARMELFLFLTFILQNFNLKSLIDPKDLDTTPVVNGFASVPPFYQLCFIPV
Chain of Cytochrome P450 2C9 (Homo sapiens) (P11712 whole entry, looked up): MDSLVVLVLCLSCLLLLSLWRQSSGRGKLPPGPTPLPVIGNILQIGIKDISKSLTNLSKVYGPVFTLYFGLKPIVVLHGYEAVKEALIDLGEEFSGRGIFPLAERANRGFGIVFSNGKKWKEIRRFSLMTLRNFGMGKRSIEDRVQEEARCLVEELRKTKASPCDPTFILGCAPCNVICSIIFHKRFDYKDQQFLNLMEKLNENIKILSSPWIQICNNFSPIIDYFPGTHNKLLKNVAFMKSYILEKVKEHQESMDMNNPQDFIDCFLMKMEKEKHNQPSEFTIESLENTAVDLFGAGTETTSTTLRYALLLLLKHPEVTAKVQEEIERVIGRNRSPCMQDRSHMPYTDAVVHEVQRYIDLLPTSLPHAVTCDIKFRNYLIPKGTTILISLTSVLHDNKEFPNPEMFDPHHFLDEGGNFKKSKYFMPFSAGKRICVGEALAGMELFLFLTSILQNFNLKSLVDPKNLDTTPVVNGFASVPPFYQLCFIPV

On to `C[C@]12CC[C@H]3c4ccc(O)cc4CC[C@@H]3[C@H]1CC[C@@H]2OC(=O)CCc1ccccc1`, for which the results for the Potency in experiment [1], in [5] and in experiment [6] were greater than 11.4 µM, greater than 46 µM and greater than 9.22 µM, respectively. The activity change, negative = inhibition was -13.8% [at 2.29 µM] in [2] and -14.3% in experiment [3]. In addition, the activity, negative = inhibition in experiment [4] is -1.42%. The Potency result in [7] and in [8] was “inactive” throughout.
Take `CN(C)CCCN1c2ccc3ccccc3c2Sc2cccc(Cl)c21`: the Potency in experiment [1] is greater than 11.4 µM; in experiment [2], 1 µM (active); in [5] it was greater than 46 µM; in experiment [6], greater than 9.22 µM; in experiment [9], 0.501 µM (active); in experiment [10], 5.01 µM (active). Further, in experiment [3], the activity change, negative = inhibition is 1.06%. Moreover, in experiment [4], the activity, negative = inhibition was 2.06%. Moreover, the Potency entry in experiment [7] and in [8] was “inactive” each time.
With `COCCn1c(=O)c(-c2cccc(C#N)c2)nc2cnc(N3CCNCC3)nc21`, the Potency in experiment [1] was greater than 11.4 µM; in experiment [2], 10 µM (active); in experiment [5], greater than 9.22 µM; in experiment [6], greater than 46 µM; in experiment [11], 3.98 µM (active); in experiment [13], 3.16 µM (active). Further, the Potency entry in [7], in experiment [8] and in experiment [12] was “inactive” in each case.
Regarding `CN(C)CN1C(=O)S/C(=C2/C(=O)N(CN(C)C)c3ccccc32)C1=O`, the Potency in experiment [1] is greater than 11.4 µM; in experiment [2] it was 0.794 µM (active); in [6], greater than 9.22 µM. The activity change, negative = inhibition in [3] is 9.46%. In experiment [4], the activity, negative = inhibition was -0.139%. Besides, the Potency result in experiment [7] and in experiment [8] was “inactive” in each case.
Consider `COc1ccc2nc3cc(Cl)ccc3c(Nc3ccc(O)c(CN4CCN(C)CC4)c3)c2c1`, for which the Potency in experiment [1] is greater than 11.4 µM; in experiment [2] it was 3.98 µM (active); in [5], greater than 46 µM; in experiment [6], greater than 9.22 µM. Moreover, the activity, negative = inhibition in experiment [4] was 23%. Also, the Potency result in [7] and in experiment [8] was “inactive” in each case. In [13], the activation is 26.1%.
For the molecule `O=C(O)C[C@H](NC(=O)CP(=O)(O)O)C(=O)O.[NH-][C@@H]1CCCC[C@@H]1[NH-].[Pt]`, the Potency in experiment [1] was greater than 11.4 µM; in experiment [5], greater than 46 µM; in experiment [6] it was greater than 9.22 µM. For the same molecule, the Potency entry in experiment [2] and in experiment [8] was “inactive” each time. In experiment [4], the activity, negative = inhibition was -12%.
With `Cc1cccc(CNc2ncnc3ccc(-c4ccc(C(=O)N(C)C)cc4)cc23)c1`, the Potency in [1] was greater than 11.4 µM; in [2], 15.8 µM (active); in experiment [5], greater than 46 µM; in experiment [6], greater than 46 µM; in experiment [14] it was 2 µM (active). Also, the activity change, negative = inhibition in experiment [3] was -8.36%. For the same molecule, the Potency result in [7], in [8] and in experiment [12] was “inactive” each time. For the same molecule, the molecule was classed as inactive in [15] and in [16].
As for `CN(C)CCCn1c2c3ccccc3ccc2c2oc(=O)c3ccccc3c21`, the Potency in experiment [1] is greater than 11.4 µM; in [2], 0.316 µM (active); in [5], greater than 46 µM; in experiment [6] it was greater than 9.22 µM; in experiment [9], 1.26 µM (active). In experiment [3], the activity change, negative = inhibition is -13.6%. For the same molecule, the Potency entry in [7] and in experiment [8] was “inactive” in each case.
As to `CC(CC(=O)O)(CC(=O)O)c1ccccc1`, the values for the Potency in experiment [1] and in experiment [6] were greater than 11.4 µM and greater than 9.22 µM, respectively. In addition, the Potency entry in experiment [2], in [7], in experiment [8] and in [10] was “inactive” throughout. Further, the activity change, negative = inhibition in [3] was 4.46%. Moreover, the activity, negative = inhibition in [4] is 7.69%.
